Records with an inconclusive call do not appear. Activity calls are given as the source filed them. The call rests on the fitted dose curve; in most records, active means well fitted curve in the direction sought with a large enough effect in the signal ratio; inconclusive means small, poorly fitted or top-dose-only effect, or a change in a side signal; inactive means no such curve, though single readings can be large or run the other way; the % refers to the signal ratio.
These compounds were tested against Follicle-stimulating hormone receptor (Homo sapiens) (UniProt P23945) (assay: Counterscreen for Agonists of Thyroid Stimulating Hormone Receptor: HTRF Activity in a Follicle Stimulating Hormone Receptor Cell Line). Settings: HEK293-FSHR cells, 30 min; series mostly up to 91.7 µM.
Text: NIH Chemical Genomics Center [NCGC] NIH Molecular Libraries Screening Centers Network [MLSCN] MLSCN Grant: 1 X01 MH080680-01 PI Name: Dr. Marvin Gershengorn, NIH NCGC Assay Overview: Confirmation of Thyroid Stimulating Hormone Receptor Agonists TSH is an alpha/beta heterodimeric glycoprotein hormone secreted from the anterior pituitary gland which belongs to the glycoprotein hormone family. The actions of TSH are mediated by a seven-transmembrane receptor, which upon TSH binding couples preferentially to the G-alpha (s) protein (Gs), resulting in activation of adenylate cyclase and increase in cyclic adenosine 3', 5' monophosphate (cAMP). The TSH receptor (THSR) is mainly expressed in thyroid follicular cells and regulates their growth and function. Recombinant TSH is used to activate TSHR in patients with thyroid cancer receiving thyroid hormone suppression therapy and to screen for residual tumor after surgery, but it is expensive and must be administered intramuscularly. An orally active small molecule TSHR agonist would serve as an invaluable research tool for studying TSHR pharmacology and physiology, and would have multiple advantages in therapeutic settings. However, no selective small molecule agonist of the TSH receptor exists, and no small molecule screen for TSHR agonists has ever been reported. In order to confirm specificity of the compounds to the TSHR, a confirmatory assay was conducted on a similar family member, the Follicle Stimulating Hormone (FSH) receptor, transfected into a HEK 293 cell line, using an orthogonal detection technology to measure cAMP stimulation: antibody-based Homogeneous Time Resolved Fluorescence (HTRF).
NCGC Assay Protocol Summary: Homogeneous Time Resolved Fluorescence (HTRF) cAMP Assay. HEK 293 cells stably transfected with a vector containing the FSH receptor and maintained under hygromycin selection were obtained from the laboratory of Dr. Marvin Gershengorn. Compounds were assayed using a HTRF cAMP detection kit (Cisbio) on the FSH receptor transfected cell line. Briefly, 750 cells were plated in 2.5 ul/well of complete media (DMEM containing 10 % FCS, and 100 uM RO 20-1724) in 1536 well solid bottom white plates and 23 nl/well compound in DMSO solution or controls was added. Following 30 minute incubation at room temperature, 2.5 ul/well of labeled d2 cAMP and 2.5 ul/well of anti-cAMP antibody (both diluted 1:20 in lysis buffer) were added to each well using a flying reagent dispenser (Aurora Discovery, San Diego) . Plates were measured using the Envision plate reader (PerkinElmer, Boston, MA) with excitation at 330 nm and emissions of 615 nm and 660 nm. Keywords: Follicle Stimulating hormone FSH, Thyroid-stimulating hormone TSH, TSHR, TSHR agonist, quantitative high throughput screening, qHTS, HTS, probe identification, CNG, cAMP, cyclic nucleotide gated ion channel PubChem
In the case of O=c1c2c(-c3ccccc3)csc2ncn1/N=C/c1cn(-c2ccccc2)nc1-c1cccs1, the outcome is reported as “inactive”.
For O=C(COC(=O)C12CC3CC(CC(Br)(C3)C1)C2)NCc1ccco1, the outcome was “inactive”.
With COc1ccc(C2Nc3cccc(O)c3C(=O)N2Cc2ccccc2)cc1COc1ccc(NC(C)=O)cc1 (stereo unspecified) the outcome was “inactive”.
For Cc1nn(-c2ccccc2)c(N2CCCC2)c1/C=N/n1cnc2scc(-c3ccccc3)c2c1=O, the outcome was “inactive”.
With NC(=O)c1nsc(C(=O)N(CC(=O)NC2CCCC2)Cc2ccc3c(c2)OCO3)c1N the outcome was “inactive”.
For O=C1C2C3CCCC3=C3CCCC3C2C(=O)N1c1ccc(Cl)cc1 (stereo unspecified), the outcome was “inactive”.
O=C1C2C3CCCC3=C3CCCC3C2C(=O)N1c1ccccc1Cl (stereo unspecified) was tested, and the outcome was “inactive”.
For COc1cc(OC)c(C(=O)N(Cc2ccco2)Cc2cccs2)cc1OC, the outcome was “inactive”.
With NC(=O)c1nsc(C(=O)N(CC(=O)NCc2ccc3c(c2)OCO3)C2CCCCC2)c1N the outcome was “inactive”.
For COc1ccc(C2Nc3ccccc3C(=O)N2Cc2ccco2)cc1COc1ccc(NC(C)=O)cc1 (stereo unspecified), the outcome was “inactive”.
For O=C(COC(=O)C12CC3CC(CC(C3)C1)C2)NCc1ccco1, the outcome was “inactive”.
COc1ccc(C2Nc3ccccc3C(=O)N2Cc2ccco2)cc1COc1ccc([N+](=O)[O-])cc1 (stereo unspecified) was tested, and the outcome was “inactive”.
Cc1sc2ncn(/N=C/c3cn(-c4ccccc4)nc3-c3ccccc3)c(=O)c2c1C was tested, and the outcome was “inactive”.
With O=C(COC(=O)C12CC3CC(CC(Cl)(C3)C1)C2)NCc1ccco1 the outcome was “inactive”.
In the case of O=C1C2C3CCCC3=C3CCCC3C2C(=O)N1c1ccc(F)cc1 (stereo unspecified), the outcome is reported as “inactive”.
In the case of O=C(COC(=O)C12CC3CC(CC(C3)C1)C2)NCC1CCCO1 (stereo unspecified), the outcome is reported as “inactive”.
For COc1ccc(C(=O)N(Cc2ccco2)Cc2cccs2)c(OC)c1, the outcome was “inactive”.
NC(=O)c1nsc(C(=O)N(CC(=O)NCc2ccc3c(c2)OCO3)C2CCCC2)c1N was tested, and the outcome was “inactive”.
COc1ccc(C(=O)N(Cc2ccco2)Cc2cccs2)cc1 was tested, and the outcome was “inactive”.
In the case of O=C1C2C3CCCC3=C3CCCC3C2C(=O)N1c1cccc(Cl)c1 (stereo unspecified), the outcome is reported as “inactive”.
For COc1ccc(C2Nc3ccccc3C(=O)N2Cc2ccco2)cc1COc1c(C)cccc1C (stereo unspecified), the outcome was “inactive”.
COc1ccc(C(=O)N(Cc2ccco2)Cc2cccs2)c(O)c1 was tested, and the outcome was “inactive”.
For CCn1c(=O)c(C(=O)CN2CCCc3ccccc32)c(N)n(Cc2ccccc2)c1=O, the outcome was “inactive”.
O=C(COC(=O)C12CC3CC(CC(O)(C3)C1)C2)NCc1ccco1 was tested, and the outcome was “inactive”.
With O=C1CC(c2ccccc2)CC2=C1C(c1ccco1)n1nc(C(F)(F)F)nc1N2 (stereo unspecified) the outcome was “inactive”.
CC(NC(=O)COC(=O)c1ccco1)C12CC3CC(CC(C3)C1)C2 (stereo unspecified) was tested, and the outcome was “inactive”.
